What all share (assay): PBM binding z-score (relative to random genomic background probes); higher = stronger binding; sequences stand for … in GC…GCGATTGACAGCGTAGAATGAAGG
Assay [1] relates to RARb homodimer (NR concentration 270 nM). A digest of the protocol:
(§1)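 Custom Agilent 4×180K protein-binding microarrays carried double-stranded probes. Their 34-nt variable regions held direct-repeat seeds, single-nucleotide variants, half-site ablations and random human genomic background sequences. Arrays were incubated 1 h with ligand-free nuclear receptor dimers in PBS pH 7.4, 2% milk, 0.02% Triton X-100, 1 mM DTT, 0.2 mg/mL BSA and 0.4 mg/ml salmon testes DNA. Antibodies against each partner (one per run) detected binding, and scanned fluorescence was regression-normalized. Binding z-scores use random background probes as reference.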

Assay [2] deals with RARg:RXRa (NR concentration 270 nM, RXRa partner concentration 90 nM). Put shortly:
as §1

The test system of assay [3] is RARg homodimer (NR concentration 270 nM). Put shortly:
as §1

For assay [4], the system named is RXRa DBDmut IVT, anti-RXR (DBD mutation: RXRa K156A/R161A, NR concentration 90 nM). Put shortly: as §1
For assay [5], the system named is RXRa homodimer (NR concentration 180 nM). Put shortly: as §1
Assay [6] relates to THRa:RXRa (NR concentration 90 nM, RXRa partner concentration 90 nM). Put shortly:
as §1

The test system of assay [7] is THRa homodimer (NR concentration 90 nM). Put shortly:
as §1

Assay [8] has as its system VDR homodimer (NR concentration 270 nM). Put shortly: as §1

For the sequence TCGAGTAGGTTAGGGCCATTCAGAATGGCGTCGA, the PBM binding z-score was 0.309 in assay [1]; -0.0137 in assay [2]; 0.11 in assay [3]; -0.0874 in assay [4]; 0.299 in assay [5]; 0.672 in assay [6]. The PBM binding z-score in assay [7] was -0.173; in assay [8], -0.211.
For the sequence AGAACGAGGGCACGCTGAGTTGATAGCGGAGTAG, the PBM binding z-score came out at 1.17 in assay [1]; 1.85 in assay [2]; 2.56 in assay [3]; 1.97 in assay [4]; 1.26 in assay [5]; 1.86 in assay [6]. Besides, the PBM binding z-score came to 0.248 in assay [7] and 2.34 in assay [8].
For the sequence TAGCCTAGGTCAGATTGGGCCAGTATACGCTATA, the PBM binding z-score in assay [1] was 2.06; in assay [2], 2.79; in assay [3], 3.72; in assay [4], -0.225; in assay [5], 1.25; in assay [6] it was 3.56. The PBM binding z-score is -0.0542 in assay [7] and -0.257 in assay [8].
On to ACTATTAGTTGACGTAGGGCAACCGATACGACGC, for which the PBM binding z-score in assay [1] amounted to 0.993; in assay [2], 0.445; in assay [3], 0.82; in assay [4], 0.582; in assay [5], 0.328; in assay [6], 0.925. Besides, the results for the PBM binding z-score in assay [7] and in assay [8] were -0.0539 and 0.159, respectively.
On to CCTAGCAGGCCAATCTGGGTCACTCCAGGCTTGA, for which the PBM binding z-score in assay [1] is 2.01; in assay [2], 0.98; in assay [3] it was 1.01; in assay [4] it was -0.206; in assay [5], 0.548; in assay [6], 3.49. Also, the PBM binding z-score in assay [7] was 0.312; in assay [8] it was -0.0635.
For the sequence ATCGAAAGGTCGAGGTGACTATAGAGAAAGGGAA, the PBM binding z-score stood at 2.73 in assay [1]; 4.4 in assay [2]; 4.53 in assay [3]; 1.37 in assay [4]; 4.45 in assay [5]; 2.9 in assay [6]. In addition, the PBM binding z-score in assay [7] is 0.607; in assay [8], 0.269.
CTCGAAAGGTCGGTTGAGGTGAGGATACGGATAA: the PBM binding z-score in assay [1] amounted to 2.54; in assay [2], 3.23; in assay [3] it was 2.94; in assay [4], 0.698; in assay [5] it was 2.43; in assay [6], 5.04. Besides, the PBM binding z-score in assay [7] stood at 2.21; in assay [8], 0.231.

For the origin of these results see the supplement of paper PMC6555819.
